Test in all cases: NCI-60 one-dose screen, 48 h (100 = growth as untreated, 0 = no growth, -100 = all killed)
Assay [1] deals with NCI-H226 lung. The note with it: 10 µM unless noted.
Assay [2] concerns NCI-H460 lung. The settings on record: 10 µM unless noted.
The test system of assay [3] is 786-0 renal. The settings on record: 10 µM unless noted.
Assay [4] deals with MDA-MB-231 breast. The settings on record: 10 µM unless noted.
In assay [5] the test system is SF-268 CNS. The note with it: 10 µM unless noted.
Assay [6] concerns SF-539 CNS. The note with it: 10 µM unless noted.
Assay [7] has as its system M14 melanoma. The note with it: 10 µM unless noted.
Assay [8] deals with HCT-15 colon. The note with it: 10 µM.
In assay [9] the test system is UACC-62 melanoma. The settings on record: 10 µM unless noted.
Assay [10] has as its system UO-31 renal. The note with it: 10 µM unless noted.
Assay [11] deals with TK-10 renal. The settings on record: 10 µM unless noted.
Assay [12] deals with ACHN renal. The settings on record: 10 µM unless noted.
In assay [13] the test system is HL-60(TB) leukemia. The settings on record: 10 µM unless noted.
The subject of assay [14] is NCI/ADR-RES ovarian. The note with it: 10 µM unless noted.
The test system of assay [15] is T-47D breast. The settings on record: 10 µM unless noted.
The subject of assay [16] is MDA-MB-435 melanoma. The settings on record: 10 µM unless noted.
In assay [17] the test system is SW-620 colon. The settings on record: 10 µM unless noted.
In assay [18] the test system is MCF7 breast. The settings on record: 10 µM unless noted.
Assay [19] deals with HCT-116 colon. The note with it: 10 µM unless noted.
For assay [20], the system named is KM12 colon. The note with it: 10 µM unless noted.

Compounds without any hit were thinned out: in the full panel of roughly 83,000, 20% have a hit.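 Step 1: grow cells in 96-well plates. Step 2: add test compound at a single concentration. Step 3: incubate 48 h. Step 4: record percent growth.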 A number with no mark means an inactive call. The source made the active and inactive calls. The calls were made as follows: active = growth percent below 10; inactive = the rest.

With `CCOc1ccc(C(O)CN(C)Cc2ccccc2)cc1Cl` (centres undefined), the growth is 92.1% in assay [1]; 102% in assay [2]; 100% in assay [3]; 93.6% in assay [4]; 95.5% in assay [5]; 108% in [6]. Moreover, the growth in [7] was 96%; in [8] it was 106%; in assay [9], 96.4%; in assay [10], 85.5%; in assay [11] it was 102%; in assay [12], 109%. Besides, the growth in assay [13] was 103%; in assay [14] it was 99.4%; in [15], 97.1%; in assay [16] it was 103%; in assay [17], 98.5%; in assay [18], 98.6%. The figures for the growth in assay [19] and in assay [20] were 101% and 100%, respectively.
For `CC(=O)C1CCC2C3CC=C4CC(OC(=O)Cc5ccc(N(CCCl)CCCl)cc5)CCC4(C)C3CCC12C` (centres undefined), the growth in [1] was 94.6%; in assay [2], 101%; in [4], 112%; in assay [5], 93.7%; in assay [6], 79.5%; in assay [7] it was 97.4%. Moreover, the growth in assay [8] was 99.5%; in [9], 91.4%; in assay [10], 109%; in [11], 113%; in assay [12] it was 100%; in assay [13], 101%. Further, the growth was 96.2% in [14]; 105% in [15]; 111% in [16]; 101% in assay [17]; 106% in [18]; 93.7% in assay [19]. For the same compound, in [20], the growth is 106%.
For `CC(C)CCC1(CCO)C(=O)NC(=S)NC1=O`, the growth in [1] was 105%; in assay [2] it was 109%; in assay [3], 110%; in [4] it was 104%; in assay [5] it was 95.1%; in assay [6], 125%. In addition, the growth is 103% in assay [7]; 91.7% in assay [8]; 97.3% in assay [9]; 84.1% in assay [10]; 114% in [11]; 103% in assay [12]. Moreover, the growth is 98.1% in assay [13]; 114% in [14]; 112% in assay [15]; 104% in assay [16]; 105% in [17]; 109% in assay [18]. For the same compound, the growth in assay [19] and in assay [20] was 104% throughout.
As to `O=C(N/N=C/c1ccc(N(CCCl)CCCl)cc1)c1cc(=O)[nH]c(=O)[nH]1`, the growth in [1] is 5.48% (active); in assay [2], 39%; in assay [3], 83.2%; in assay [5] it was 95.2%; in assay [6] it was 91.3%; in assay [7], 103%. Moreover, the growth in assay [8] is 97.8%; in assay [10], 71.7%; in assay [11], 109%; in [12] it was 94.2%; in [14] it was 108%; in [16], 116%. In addition, the growth in assay [17] is 108%; in assay [18], 74.5%; in [19], 90.7%; in assay [20] it was 111%.
Take `C/C(=N/OC(=O)N(C)C)c1ccc(Cl)cc1Cl`: the growth is 104% in assay [1]; 104% in assay [2]; 100% in assay [3]; 116% in assay [4]; 103% in assay [5]; 95.9% in [6]. Further, the growth in [7] was 106%; in [8] it was 105%; in assay [9], 98.7%; in assay [10], 80.8%; in [11], 88.5%; in assay [12] it was 98.7%. The growth in [13] is 93.7%; in [14], 96.7%; in assay [15], 96.7%; in assay [16], 96%; in assay [17], 106%; in assay [18], 95%. Also, the growth is 99.1% in assay [19] and 108% in assay [20].
For `NS(=O)(=O)c1nc[nH]c1[N+](=O)[O-]`, the growth is 99.4% in [1]; 106% in assay [2]; 102% in assay [3]; 102% in assay [4]; 103% in assay [5]; 100% in [6]. Further, the growth in [7] is 102%; in [8], 101%; in assay [9] it was 102%; in assay [10], 84.7%; in assay [11], 99.5%; in assay [12] it was 96.9%. Further, the growth in assay [13] was 102%; in assay [14], 102%; in assay [15] it was 99.8%; in [16], 115%; in assay [17], 107%; in [19], 104%. The growth in assay [20] is 103%.
As to `N#CC1=C(N)Oc2cc3c(cc2C1c1cccs1)OCO3` (centres undefined), the growth in [1] was 47.6%; in [2], 15.6%; in assay [3] it was 49.5%; in [4], 41.8%; in [5], 47.3%; in [6] it was 0.18% (active). In addition, the growth in assay [7] is 15.1%; in assay [8], 35.5%; in assay [9] it was 31.1%; in [10] it was 49.2%; in assay [11] it was 56.1%; in assay [12], 57.4%. The growth in assay [13] is -28.6% (active); in assay [14] it was 3.49% (active); in assay [15], 42.8%; in assay [16], -7.43% (active); in assay [17] it was 26.3%; in [18] it was 15.7%. Besides, the growth was 21.2% in assay [19] and 34.2% in assay [20].
Take `CC1=C(SCCC(=O)OCC(=O)NCCC[Te]c2ccccc2)C(=O)c2ccccc2C1=O`: the growth in assay [1] is -4.17% (active); in assay [2] it was -43.1% (active); in [3] it was 23.2%; in assay [4], -34.5% (active); in [5] it was -13.1% (active); in [6], -60.3% (active). The growth in [7] is -52.4% (active); in assay [8], 10.4%; in assay [9] it was 2.51% (active); in assay [10] it was -0.644% (active); in assay [11], 18.9%; in [12] it was 12.4%. Besides, the growth in assay [13] is -2.74% (active); in assay [14], -10.5% (active); in assay [15] it was 18.9%; in [16] it was 4.67% (active); in assay [17] it was 22.1%; in [18] it was 3.85% (active). The figures for the growth in assay [19] and in assay [20] were -12.9% (active) and 2.96% (active), respectively.

These data come from PubChem BioAssay (NCI).
